Test results from PubChem BioAssay (NCATS).
Results filed as inconclusive are left out. The source made the active and inactive calls. Calls follow the shape of the dose curve; as a rule, active = well fitted curve in the direction sought with a large enough effect; inconclusive = small, poorly fitted or top-dose-only effect, or another doubt; inactive = no such curve, though single readings can be large; an effect the other way counts as inactive or inconclusive.

Legend:
HaCat [1] = assay: Cytotoxic Profiling of Annotated Libraries Using Quantitative High-Throughput Screening (AID 1296008); settings: Five cell lines viability, CellTiter-Glo ATP luminescence, 48-72 h; max response: stronger effect = lower value; also: nearly all actives have a fitted effect of over 60% in size
Procedure, shortened: (§1)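 Compounds were pin-transferred onto cells and incubated 48 or 72 hr at 37 degree Celsius, 95% humidity. CellTiter-Glo was added, plates sat 10 min at room temperature, then ATP-coupled luminescence was imaged as the viability read-out.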

NIH3T3 [2] = assay: as above; settings: Five cell lines viability, CellTiter-Glo ATP luminescence, 48-72 h; max response: stronger effect = lower value
Procedure, shortened: as §1

HEK293T [3] = assay: qHTS assay to identify novel small-molecules to repurpose for Merkel cell carcinoma treatment (AID 1296009); settings: MCC and control cell lines, CellTiter-Glo viability, 72 h; at 44.8 µM (top of the series) unless noted; also: nearly all actives have a fitted effect of over 60% in size
Procedure, shortened: (§2)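 qHTS format: cells treated with library compounds in DMSO across 8 (NPC) or 11 (MIPE) concentrations. Readout after 72 hr at 37 degree celsius was CellTiter-Glo luminescence.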

MCC-13 = assay: as above; settings: MCC and control cell lines, CellTiter-Glo viability, 72 h; series mostly up to 46 µM
Procedure, shortened: as §2

MCC-26 = assay: as above; settings: MCC and control cell lines, CellTiter-Glo viability, 72 h; series mostly up to 46 µM
Procedure, shortened: as §2

MKL-1 = assay: as above; settings: MCC and control cell lines, CellTiter-Glo viability, 72 h; series mostly up to 46 µM
Procedure, shortened: as §2

MKL-2 = assay: as above; settings: MCC and control cell lines, CellTiter-Glo viability, 72 h; series mostly up to 46 µM
Procedure, shortened: as §2

NIH3T3 [4] = assay: as above; settings: MCC and control cell lines, CellTiter-Glo viability, 72 h; at 44.8 µM (top of the series) unless noted
Procedure, shortened: as §2

UISO = assay: as above; settings: MCC and control cell lines, CellTiter-Glo viability, 72 h; series mostly up to 46 µM
Procedure, shortened: as §2

WaGa = assay: as above; settings: MCC and control cell lines, CellTiter-Glo viability, 72 h; series mostly up to 46 µM
Procedure, shortened: as §2

C33A = assay: Primary qHTS to identify gynecologic anti-cancer compounds using libraries of approved drugs and bioactive compounds (AID 1345084); settings: Gynecologic cancer cell panel viability, ATPlite luminescence, 48 h; series mostly up to 57.5 µM; also: nearly all actives have a fitted effect of over 55% in size
Procedure, shortened: (§3)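 Cytotoxicity screen measuring ATP content by luciferase luminescence. Each compound is applied at five concentrations for 48 h at 37 C with 5% CO2.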

CAOV3 = assay: as above; settings: Gynecologic cancer cell panel viability, ATPlite luminescence, 48 h; series mostly up to 57.5 µM
Procedure, shortened: as §3

CASKI = assay: as above; settings: Gynecologic cancer cell panel viability, ATPlite luminescence, 48 h; series mostly up to 57.5 µM
Procedure, shortened: as §3

Es-2 = assay: as above; settings: Gynecologic cancer cell panel viability, ATPlite luminescence, 48 h; series mostly up to 57.5 µM
Procedure, shortened: as §3

HeLa = assay: as above; settings: Gynecologic cancer cell panel viability, ATPlite luminescence, 48 h; series mostly up to 57.5 µM
Procedure, shortened: as §3

Hek293T [5] = assay: as above; settings: Gynecologic cancer cell panel viability, ATPlite luminescence, 48 h, control line for the selectivity index; series mostly up to 57.5 µM
Procedure, shortened: as §3

JEG-3 = assay: as above; settings: Gynecologic cancer cell panel viability, ATPlite luminescence, 48 h; series mostly up to 57.5 µM
Procedure, shortened: as §3

OV90 = assay: as above; settings: Gynecologic cancer cell panel viability, ATPlite luminescence, 48 h; series mostly up to 57.5 µM
Procedure, shortened: as §3

HACAT [6] = assay: qHTS assay to identify novel small-molecules to repurpose for Merkel cell carcinoma treatment (AID 1296009); settings: MCC and control cell lines, CellTiter-Glo viability, 72 h; at 44.8 µM (top of the series) unless noted; also: nearly all actives have a fitted effect of over 60% in size
Procedure, shortened: as §2
% is scaled to controls: 0 for no effect and ±100 for the full control effect.

CN1CCN(N)CC1
inactive: max response (HaCat [1]) 1.4% | outcome (NIH3T3 [2]) | outcome (HEK293T [3]) | Potency (MCC-13) | Potency (MCC-26) | Potency (MKL-1) | Potency (MKL-2) | outcome (NIH3T3 [4]) | Potency (UISO) | Potency (WaGa) | Potency (C33A) | Potency (CAOV3) | Potency (CASKI) | Potency (Es-2) | Potency (HeLa) | Potency (Hek293T [5]) | Potency (JEG-3) | Potency (OV90)

O=C1NC(c2ccccc2)(c2ccccc2)C(=O)N1COP(=O)(O)O
inactive: max response (HaCat [1]) -3.47% | outcome (NIH3T3 [2]) | outcome (HEK293T [3]) | Potency (MCC-13) | Potency (MCC-26) | Potency (MKL-1) | Potency (MKL-2) | outcome (NIH3T3 [4]) | Potency (UISO) | Potency (WaGa) | Potency (C33A) | Potency (CAOV3) | Potency (CASKI) | Potency (Es-2) | Potency (HeLa) | Potency (Hek293T [5]) | Potency (JEG-3) | Potency (OV90)

O=C1OC2(c3ccccc31)c1cc(I)c(O)c(I)c1Oc1c2cc(I)c(O)c1I
inactive: outcome (HaCat [1]) | max response (NIH3T3 [2]) -20.5% | outcome (HACAT [6]) | Potency (MCC-13) | Potency (MCC-26) | Potency (MKL-1) | Potency (UISO) | Potency (WaGa) | Potency (C33A) | Potency (CAOV3) | Potency (CASKI) | Potency (Es-2) | Potency (HeLa) | Potency (Hek293T [5]) | Potency (JEG-3) | Potency (OV90)

Cc1onc(-c2ccccc2)c1C(=O)Cl
inactive: outcome (HaCat [1]) | max response (NIH3T3 [2]) 4.1% | outcome (HACAT [6]) | Potency (MCC-13) | Potency (MCC-26) | Potency (MKL-1) | Potency (MKL-2) | Potency (UISO) | Potency (WaGa) | Potency (C33A) | Potency (CAOV3) | Potency (CASKI) | Potency (Es-2) | Potency (HeLa) | Potency (Hek293T [5]) | Potency (JEG-3) | Potency (OV90)

Nc1nc2ccccc2n1Cc1ccc(F)cc1
inactive: outcome (HaCat [1]) | outcome (NIH3T3 [2]) | outcome (HACAT [6]) | Potency (MCC-13) | Potency (MCC-26) | Potency (MKL-1) | outcome (NIH3T3 [4]) | Potency (C33A) | Potency (CAOV3) | Potency (CASKI) | Potency (Es-2) | Potency (HeLa) | Potency (JEG-3) | Potency (OV90)

CC(C)Cc1ccc(C(C)C(=O)OCc2ccccn2)cc1 (configuration not stated)
inactive: outcome (HaCat [1]) | max response (NIH3T3 [2]) -1.73% | outcome (HACAT [6]) | Potency (MCC-13) | Potency (MCC-26) | Potency (MKL-1) | Potency (UISO) | Potency (WaGa) | Potency (C33A) | Potency (CAOV3) | Potency (CASKI) | Potency (Es-2) | Potency (HeLa) | Potency (Hek293T [5]) | Potency (JEG-3) | Potency (OV90)

Cc1ccc(C(=O)Oc2ccc(C(O)CNC(C)(C)C)cc2OC(=O)c2ccc(C)cc2)cc1 (configuration not stated)
inactive: outcome (HaCat [1]) | outcome (NIH3T3 [2]) | outcome (HACAT [6]) | Potency (MCC-13) | Potency (MCC-26) | outcome (NIH3T3 [4]) | Potency (UISO) | Potency (C33A) | Potency (CASKI) | Potency (Es-2) | Potency (HeLa) | Potency (Hek293T [5]) | Potency (JEG-3)
